Test results from PubChem BioAssay AID1159580 (chemical genetic matrix, 2015).
About 2,000 (36%) of roughly 5,500 compounds were called active. Another 18% or so got no clear call; they are omitted. This is one part of the list. A number with no mark means an inactive call. Rule as the data show it: active = normalized growth mostly below about 0.91 (no sharp cut-off); inconclusive = no clear call, values can overlap the other calls; inactive = mostly above about 0.92.

Assay: chemical genetic growth profiling, strain panel (AID 1159580);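 also: tested at 20 µM; growth read once vehicle control cultures reached saturation at 30 °C; 1 = growth at the plate median or of vehicle wells; lower values mean less growth of the strain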
Details: growth OD

Q: For `CCn1cc(C(=O)O)c(=O)c2cnc(N3CCCC3)nc21`, which normalized growth (S. cerevisiae deletion strains, locus YKL009W, strain mrt4, hits give low values) is on record?
A: 0.987

Q: And the normalized growth (S. cerevisiae deletion strains, locus YKL068W, hits give low values)?
A: 1

Q: And the normalized growth (S. cerevisiae deletion strains, locus YKL085W, strain MDH1 (second series), hits give low values)?
A: 0.998

Q: What about the normalized growth (S. cerevisiae deletion strains, locus YKL085W, strain MDH1, hits give low values) of the same compound?
A: 0.998

Q: And the normalized growth (S. cerevisiae deletion strains, locus YKL160W, strain elf1, hits give low values)?
A: 0.975

Q: What about the normalized growth (S. cerevisiae deletion strains, locus YKL190W, strain CNB1, hits give low values) of the same compound?
A: 1

Q: What about the normalized growth (S. cerevisiae deletion strains, locus YKR001C, strain vps1, hits give low values) of the same compound?
A: 0.943

Q: What about the normalized growth (S. cerevisiae deletion strains, locus YKR026C, strain gcn3, hits give low values) of the same compound?
A: 1.02

Q: What about the normalized growth (S. cerevisiae deletion strains, locus YKR091W, strain srl3, hits give low values) of the same compound?
A: 1

Q: What about the normalized growth (S. cerevisiae deletion strains, locus YLL001W, strain dnm1, hits give low values) of the same compound?
A: 1.02

Q: What about the normalized growth (S. cerevisiae deletion strains, locus YLL026W, hits give low values) of the same compound?
A: 1

Q: And the normalized growth (S. cerevisiae deletion strains, locus YLL041C, strain sdh2, hits give low values)?
A: 0.993

Q: What about the normalized growth (S. cerevisiae deletion strains, locus YLR027C, strain aat2, hits give low values) of the same compound?
A: 0.996

Q: And the normalized growth (S. cerevisiae deletion strains, locus YLR039C, strain RIC1, hits give low values)?
A: 0.935

Q: What about the normalized growth (S. cerevisiae deletion strains, locus YLR058C, strain SHM2, hits give low values) of the same compound?
A: 1.01

Q: What about the normalized growth (S. cerevisiae deletion strains, locus YLR102C, strain apc9, hits give low values) of the same compound?
A: 1

Q: And the normalized growth (S. cerevisiae deletion strains, locus YLR113W, strain HOG1, hits give low values)?
A: 0.986

Q: And the normalized growth (S. cerevisiae deletion strains, locus YLR221C, strain rsa3, hits give low values)?
A: 0.994

Q: What about the normalized growth (S. cerevisiae deletion strains, locus YLR258W, strain gsy2, hits give low values) of the same compound?
A: 1.02

Q: What about the normalized growth (S. cerevisiae deletion strains, locus YLR262C, strain YPT6 (second series), hits give low values) of the same compound?
A: 0.789 (active)

Q: And the normalized growth (S. cerevisiae deletion strains, locus YLR262C, strain YPT6, hits give low values)?
A: 0.904

Q: And the normalized growth (S. cerevisiae deletion strains, locus YLR268W, strain sec22, hits give low values)?
A: 0.972

Q: What about the normalized growth (S. cerevisiae deletion strains, locus YLR320W, strain mms22, hits give low values) of the same compound?
A: 1.03

Q: What about the normalized growth (S. cerevisiae deletion strains, locus YLR330W, strain CHS5, hits give low values) of the same compound?
A: 1.01

Q: What about the normalized growth (S. cerevisiae deletion strains, locus YLR342W, strain FKS1 (second series), hits give low values) of the same compound?
A: 1.04

Q: What about the normalized growth (S. cerevisiae deletion strains, locus YLR342W, strain FKS1, hits give low values) of the same compound?
A: 1

Q: What about the normalized growth (S. cerevisiae deletion strains, locus YLR357W, strain rsc2, hits give low values) of the same compound?
A: 1.01

Q: What about the normalized growth (S. cerevisiae deletion strains, locus YLR370C, strain arc18, hits give low values) of the same compound?
A: 0.981

Q: What about the normalized growth (S. cerevisiae deletion strains, locus YLR371W, strain rom2, hits give low values) of the same compound?
A: 0.998

Q: And the normalized growth (S. cerevisiae deletion strains, locus YLR384C, strain iki3, hits give low values)?
A: 1.01

Q: What about the normalized growth (S. cerevisiae deletion strains, locus YLR418C, strain cdc73, hits give low values) of the same compound?
A: 1.09

Q: And the normalized growth (S. cerevisiae deletion strains, locus YML016C, strain PPZ1, hits give low values)?
A: 0.999

Q: What about the normalized growth (S. cerevisiae deletion strains, locus YML032C, strain rad52, hits give low values) of the same compound?
A: 0.999

Q: And the normalized growth (S. cerevisiae deletion strains, locus YML120C, strain ndi1, hits give low values)?
A: 0.981

Q: What about the normalized growth (S. cerevisiae deletion strains, locus YML124C, strain tub3, hits give low values) of the same compound?
A: 0.993

Q: What about the normalized growth (S. cerevisiae deletion strains, locus YMR058W, strain fet3, hits give low values) of the same compound?
A: 1

Q: What about the normalized growth (S. cerevisiae deletion strains, locus YMR078C, strain ctf18, hits give low values) of the same compound?
A: 1

Q: And the normalized growth (S. cerevisiae deletion strains, locus YMR125W, strain sto1, hits give low values)?
A: 1.01

Q: And the normalized growth (S. cerevisiae deletion strains, locus YMR129W, hits give low values)?
A: 1

Q: And the normalized growth (S. cerevisiae deletion strains, locus YMR205C, strain PFK2, hits give low values)?
A: 1.06

Q: What about the normalized growth (S. cerevisiae deletion strains, locus YMR223W, strain ubp8, hits give low values) of the same compound?
A: 0.98

Q: What about the normalized growth (S. cerevisiae deletion strains, locus YMR231W, strain pep5, hits give low values) of the same compound?
A: 1

Q: And the normalized growth (S. cerevisiae deletion strains, locus YMR263W, strain SAP30, hits give low values)?
A: 1.01

Q: What about the normalized growth (S. cerevisiae deletion strains, locus YMR307W, strain GAS1, hits give low values) of the same compound?
A: 1.06

Q: What about the normalized growth (S. cerevisiae deletion strains, locus YNL067W, strain RPL9B, hits give low values) of the same compound?
A: 0.998

Q: And the normalized growth (S. cerevisiae deletion strains, locus YNL071W, strain lat1, hits give low values)?
A: 1

Q: What about the normalized growth (S. cerevisiae deletion strains, locus YNL128W, strain TEP1, hits give low values) of the same compound?
A: 1.05

Q: What about the normalized growth (S. cerevisiae deletion strains, locus YNL153C, strain GIM3, hits give low values) of the same compound?
A: 0.996

Q: What about the normalized growth (S. cerevisiae deletion strains, locus YNL183C, strain NPR1, hits give low values) of the same compound?
A: 0.924

Q: And the normalized growth (S. cerevisiae deletion strains, locus YNL209W, strain ssb2, hits give low values)?
A: 0.993

Q: And the normalized growth (S. cerevisiae deletion strains, locus YNL233W, strain BNI4, hits give low values)?
A: 1.02

Q: And the normalized growth (S. cerevisiae deletion strains, locus YNL248C, strain rpa49, hits give low values)?
A: 0.956

Q: What about the normalized growth (S. cerevisiae deletion strains, locus YNL250W, strain rad50, hits give low values) of the same compound?
A: 0.996

Q: What about the normalized growth (S. cerevisiae deletion strains, locus YNL271C, strain bni1, hits give low values) of the same compound?
A: 1.02

Q: And the normalized growth (S. cerevisiae deletion strains, locus YNL298W, strain CLA4, hits give low values)?
A: 1

Q: And the normalized growth (S. cerevisiae deletion strains, locus YNL307C, strain MCK1, hits give low values)?
A: 1.03

Q: What about the normalized growth (S. cerevisiae deletion strains, locus YNL322C, strain KRE1 (second series), hits give low values) of the same compound?
A: 1

Q: And the normalized growth (S. cerevisiae deletion strains, locus YNL322C, strain KRE1, hits give low values)?
A: 0.999

Q: And the normalized growth (S. cerevisiae deletion strains, locus YNR049C, strain mso1, hits give low values)?
A: 0.984

Q: What about the normalized growth (S. cerevisiae deletion strains, locus YNR052C, strain pop2, hits give low values) of the same compound?
A: 0.961

Q: And the normalized growth (S. cerevisiae deletion strains, locus YOL006C, strain TOP1, hits give low values)?
A: 1.06

Q: What about the normalized growth (S. cerevisiae deletion strains, locus YOL012C, strain htz1) of the same compound?
A: 1.62

Q: What about the normalized growth (S. cerevisiae deletion strains, locus YOL147C, strain pex11, hits give low values) of the same compound?
A: 0.998

Q: And the normalized growth (S. cerevisiae deletion strains, locus YOR001W, strain rrp6, hits give low values)?
A: 0.958

Q: What about the normalized growth (S. cerevisiae deletion strains, locus YOR061W, strain CKA2, hits give low values) of the same compound?
A: 1

Q: What about the normalized growth (S. cerevisiae deletion strains, locus YOR069W, strain VPS5, hits give low values) of the same compound?
A: 1

Q: What about the normalized growth (S. cerevisiae deletion strains, locus YOR070C, strain gyp1, hits give low values) of the same compound?
A: 1.01

Q: And the normalized growth (S. cerevisiae deletion strains, locus YOR080W, strain dia2, hits give low values)?
A: 1.01

Q: And the normalized growth (S. cerevisiae deletion strains, locus YOR083W, strain WHI5, hits give low values)?
A: 0.968

Q: What about the normalized growth (S. cerevisiae deletion strains, locus YOR106W, strain vam3, hits give low values) of the same compound?
A: 0.936

Q: And the normalized growth (S. cerevisiae deletion strains, locus YOR136W, strain idh2, hits give low values)?
A: 0.999

Q: What about the normalized growth (S. cerevisiae deletion strains, locus YOR144C, strain elg1, hits give low values) of the same compound?
A: 0.988

Q: And the normalized growth (S. cerevisiae deletion strains, locus YOR184W, strain ser1, hits give low values)?
A: 0.978

Q: What about the normalized growth (S. cerevisiae deletion strains, locus YOR231W, strain MKK1, hits give low values) of the same compound?
A: 0.983

Q: What about the normalized growth (S. cerevisiae deletion strains, locus YOR265W, strain rbl2, hits give low values) of the same compound?
A: 1.01

Q: What about the normalized growth (S. cerevisiae deletion strains, locus YOR270C, strain vph1, hits give low values) of the same compound?
A: 1.02

Q: And the normalized growth (S. cerevisiae deletion strains, locus YOR290C, strain snf2, hits give low values)?
A: 0.994

Q: And the normalized growth (S. cerevisiae deletion strains, locus YOR316C, strain cot1, hits give low values)?
A: 1

Q: And the normalized growth (S. cerevisiae deletion strains, locus YPL051W, strain arl3, hits give low values)?
A: 0.981

Q: And the normalized growth (S. cerevisiae deletion strains, locus YPL055C, strain LGE1, hits give low values)?
A: 1.02

Q: What about the normalized growth (S. cerevisiae deletion strains, locus YPL078C, strain atp4, hits give low values) of the same compound?
A: 0.974

Q: And the normalized growth (S. cerevisiae deletion strains, locus YPL106C, strain sse1, hits give low values)?
A: 1.03

Q: What about the normalized growth (S. cerevisiae deletion strains, locus YPL240C, strain hsp82, hits give low values) of the same compound?
A: 0.986

Q: What about the normalized growth (S. cerevisiae deletion strains, locus YPL241C, strain CIN2, hits give low values) of the same compound?
A: 1.01

Q: What about the normalized growth (S. cerevisiae deletion strains, locus YPL256C, strain CLN2, hits give low values) of the same compound?
A: 0.98

Q: And the normalized growth (S. cerevisiae deletion strains, locus YPR119W, strain clb2, hits give low values)?
A: 0.996

Q: And the normalized growth (S. cerevisiae deletion strains, locus YPR141C, strain kar3, hits give low values)?
A: 1

Q: What about the normalized growth (S. cerevisiae deletion strains, locus YPR163C, strain tif3, hits give low values) of the same compound?
A: 1.02

Q: What about the normalized growth (S. cerevisiae deletion strains, locus YPR167C, strain met16, hits give low values) of the same compound?
A: 0.986

Q: What about the normalized growth (S. cerevisiae deletion strains, strain wtn01, hits give low values) of the same compound?
A: 0.987

Q: And the normalized growth (S. cerevisiae strains, strain wild type, hits give low values)?
A: 1.01
